# The whole screen tested about 310,000 compounds, of which about 14,000 (4.5%) showed an effect of 50% or more. The effect is printed as a negative number. The sample holds strong results, similar compounds and a random draw of the others, so the mix is not that of the screen.
# Target: human ether-à-go-go-related gene (hERG) potassium channel (human, UniProt Q12809)
# Assay: primary screen, population patch clamp on CHO cells stably expressing hERG; higher = less effect of the substance
# 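Further: peak tail current of the secondary pulse compared with the same well before compound.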
# Chain of human ether-à-go-go-related gene (hERG) potassium channel (Q12809 whole entry, looked up): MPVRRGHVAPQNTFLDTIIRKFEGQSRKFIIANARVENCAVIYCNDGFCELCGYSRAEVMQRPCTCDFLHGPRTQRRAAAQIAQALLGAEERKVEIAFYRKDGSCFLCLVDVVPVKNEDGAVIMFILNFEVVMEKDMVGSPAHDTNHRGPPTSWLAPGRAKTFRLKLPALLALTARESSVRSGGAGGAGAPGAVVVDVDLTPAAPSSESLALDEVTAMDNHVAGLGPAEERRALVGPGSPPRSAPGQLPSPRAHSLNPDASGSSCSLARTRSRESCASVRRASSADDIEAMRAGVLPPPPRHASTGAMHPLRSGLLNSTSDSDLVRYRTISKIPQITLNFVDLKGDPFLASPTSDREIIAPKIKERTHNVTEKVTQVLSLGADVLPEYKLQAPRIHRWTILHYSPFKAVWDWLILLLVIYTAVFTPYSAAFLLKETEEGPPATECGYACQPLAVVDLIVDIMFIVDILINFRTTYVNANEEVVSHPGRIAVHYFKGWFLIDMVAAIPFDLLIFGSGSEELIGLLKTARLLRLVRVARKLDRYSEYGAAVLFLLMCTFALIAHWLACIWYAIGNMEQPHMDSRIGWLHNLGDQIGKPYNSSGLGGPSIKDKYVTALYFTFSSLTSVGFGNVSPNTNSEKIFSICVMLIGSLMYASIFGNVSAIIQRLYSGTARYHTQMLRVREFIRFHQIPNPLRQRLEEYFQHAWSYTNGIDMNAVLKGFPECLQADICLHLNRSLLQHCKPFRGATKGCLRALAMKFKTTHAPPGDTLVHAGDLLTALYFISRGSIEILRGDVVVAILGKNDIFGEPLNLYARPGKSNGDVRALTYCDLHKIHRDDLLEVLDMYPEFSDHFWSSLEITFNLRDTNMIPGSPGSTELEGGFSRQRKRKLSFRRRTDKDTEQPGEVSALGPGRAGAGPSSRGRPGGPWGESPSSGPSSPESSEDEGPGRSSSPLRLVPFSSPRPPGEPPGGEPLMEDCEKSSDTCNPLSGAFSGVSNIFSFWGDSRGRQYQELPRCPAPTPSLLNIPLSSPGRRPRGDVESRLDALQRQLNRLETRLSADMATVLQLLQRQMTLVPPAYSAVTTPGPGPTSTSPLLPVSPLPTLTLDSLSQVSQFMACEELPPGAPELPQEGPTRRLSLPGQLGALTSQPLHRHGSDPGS
row,SMILES,"hERG current change (%, negative = inhibition) at 10uM [%]"
1,CN1CCN(S(=O)(=O)c2cccc(C(=O)Nc3cc(Cl)ccc3N3CCOCC3)c2)CC1,-42.3
2,COC(=O)Nc1nc(-c2ccc(F)cc2)c(C)s1,14.5
3,Cc1ccccc1-c1nc(CN2CCC(C(=O)NCc3cccs3)CC2)c(C)o1,-70.5
4,N#CCc1c(C#N)c(N)nc(N2CCOCC2)c1C#N,1.34
5,CCOC(=O)N1CCC(N2CCN(Cc3ccc(F)c(F)c3)C(CCO)C2)CC1 (stereo not drawn),-44.7
6,O=C(COc1ccc(Cl)cc1)N(Cc1ccc(F)cc1)C1CCS(=O)(=O)C1 (stereo not drawn),-63.3
7,CCOC(=O)C1CCCN(C(=O)c2cc(CN3C(=O)c4ccccc4C3=O)ccc2OC)C1 (stereo not drawn),-9.55
8,CCN(C(=O)c1cc2c(=O)[nH]c3ccc(C)cc3c2s1)c1cccc(C)c1,-0.235
9,CC[N+]12CCC(CC1)C(C(O)(c1ccccc1)c1ccccc1)C2.[Br-] (stereo not drawn),-5.24
10,O=C(c1ccc(F)cc1Cl)N1CCN(CCc2ccccc2)CC1,-44
11,OCCC1CN(CCCc2ccccc2)CCN1Cc1ccccc1 (stereo not drawn),-64
12,C=CCOc1ccc(Br)cc1CNCCO.Cl,0.469
13,COCc1c(C(=O)Nc2ccc3nc(N4CCOCC4)sc3c2)oc2ccccc12,-31.2
14,O=C(NCCN1CCOCC1)c1cccc(S(=O)(=O)N2CCCC2)c1,6.43
15,CCCCN(CC(=O)NC(C)(C)C)C(=O)C(=O)Nc1ccc2c(c1)OCCO2,-0.704
16,Cc1ccc(-n2nnnc2SCC(=O)Nc2ccccc2N2CCCCC2)cc1C,14.3
17,COc1ccc(C(=O)N2CCN(C(=O)c3cc(OC)c(OC)c(OC)c3)CC2)cc1,-17.4
18,Fc1cccc(Cc2noc(CN3CCCCC3CCc3ccccn3)n2)c1 (stereo not drawn),0.789
19,COc1ccc(-c2nnc(SCC(=O)NCc3cccs3)n2C(C)C)cc1,-35.8
20,COc1ccc(/C=N/NC(=O)C(C)N(c2ccc(OC)cc2)S(C)(=O)=O)cc1 (stereo not drawn),-8.54
21,O=c1[nH]c(C2CCN(S(=O)(=O)c3ccc(F)cc3)CC2)nc2c1nnn2Cc1ccc2c(c1)OCCO2,11.1
22,COc1cc(NC(=S)NCc2cccnc2)c(OC)cc1Cl,-27.9
23,CC(C)C(=O)Nc1c2c(nc3c1CCC3)CCCC2,5.23
24,COc1cc(C2/C(=C(\O)c3ccc4c(c3)CC(C)O4)C(=O)C(=O)N2c2nnc(C)s2)cc(OC)c1OC (stereo not drawn),9.14
25,COc1ccc(CN(CC2CCC(C(=O)O)CC2)C(=S)Nc2cccc(C)c2)cc1 (stereo not drawn),-2.44
26,Nc1c(C(=O)c2ccccc2)sc2nsc(SCCN3CCOCC3)c12,18.1
27,Cc1ccc(C)c(OCC(O)CN2CCC(Cc3ccccc3)CC2)c1.Cl (stereo not drawn),-67.6

row,SMILES,"hERG current change (%, negative = inhibition) at 10uM [%]"
1,Cc1ccc(S(=O)(=O)N2CCC(C(=O)NNC(=O)c3ccccc3)CC2)cc1,18.9
2,COc1ccc2ccccc2c1CN1CCN(Cc2ccccc2)CC1,-2.66
3,CN(C)C(=O)/C(=C/c1cn(-c2ccccc2)nc1-c1cccc([N+](=O)[O-])c1)NC(=O)c1ccccc1,-29.1
4,Cc1ccnc(NC(c2cccnc2)c2ccc3cccnc3c2O)c1 (stereo not drawn),-22.5
5,C=CCn1c(=O)n(C(=O)OCC)c2cc(Br)ccc21,-50.2
6,COc1ccc(NS(=O)(=O)c2cc(NC(=O)CC(=O)c3ccc([N+](=O)[O-])cc3)ccc2C)cc1,5.94
7,COc1cc2c(c(OC)c1OC)-c1c(cc(OC)c(OC)c1OC)C[C@](C)(O)[C@@H](C)C2,-73.7
8,CCOC(=O)c1c(S(=O)(=O)NCCc2ccco2)c(C)n(C)c1C,-1.25
9,O=C(C1CC1)N1CCc2cc(Br)cc(S(=O)(=O)N3CCN(c4ccccn4)CC3)c21,-17.5
10,COc1ccc(NC(C)=O)cc1CNC(=O)CN1CCOCC1,19.1
11,O=C(Cn1c(=O)n(Cc2ccco2)c(=O)c2ccccc21)NCC1CCCO1 (stereo not drawn),2.5
12,COc1cccc(-c2nn(-c3ccccc3)cc2/C=C(\C#N)C(=O)NCCCn2ccnc2)c1,-38.8
13,C=CCn1c(O)c(N=NC(=O)CNC(=O)/C=C/c2ccco2)c2ccccc21,-58.2
14,O=C(CSc1nncn1-c1cccnc1)N(c1ccccc1)c1ccccc1,4.28
15,Cc1cc(C)cc(NC(=S)NC2CC3CCCC(C2)N3C2CCCC2)c1 (stereo not drawn),-77.5
16,Cc1cccc2sc(NC(=O)c3ccc(OCC4CCCO4)cc3)nc12 (stereo not drawn),9.85
17,COc1ccc(Cl)cc1NC(=O)C1CCCN(c2ncnc3c2nc2n3CCCCC2)C1 (stereo not drawn),-37.6
18,CC(C(=O)N1CCc2ccccc21)N1CCN(S(=O)(=O)c2cccs2)CC1 (stereo not drawn),-28.8
19,CCOc1ccc(NC(=O)[C@@H](NC(=O)c2ccccc2)[C@@H](C)CC)cc1,2.26
20,CCCCN(C)C(=O)CSc1nc(NCc2ccc(OC)cc2)c2ccccc2n1,-71
21,Cl.Clc1ccc(CNCCC2=CCCCC2)cc1,-40
22,Cc1ccc(C(=O)NNC(=O)c2ccc(-n3cncn3)c([N+](=O)[O-])c2)cc1,12.2
23,CC1CCN(CCCCOc2ccc(C(=O)c3ccccc3)cc2)CC1.O=C(O)C(=O)O,-77
24,Cc1ccc(S(=O)(=O)Nc2ccc3c(c2)nc(CCN2CCN(c4ccccn4)CC2)n3C)cc1,-84.6
25,O=C(NCc1cccc(Br)c1)c1cc(-c2ccccc2)nn1CC1CC(c2cccc([N+](=O)[O-])c2)=NO1 (stereo not drawn),-0.929
26,O=c1c2ccccc2[nH]c(=S)n1CCN1CCCC1,-19.1
27,Cc1ccc(NC(=O)C(=O)NCCN2CCN(C(=O)C(c3ccccc3)c3ccccc3)CC2)cc1,-9.93
